In PubChem BioAssay (NCATS):
Results filed as inconclusive are left out. The source made the active and inactive calls. Calls follow the shape of the dose curve; as a rule, active = well fitted curve in the direction sought with a large enough effect; inconclusive = small, poorly fitted or top-dose-only effect, or another doubt; inactive = no such curve, though single readings can be large; an effect the other way counts as inactive or inconclusive.

What was measured:
[1] = Quantitative High-Throughput drug screen in 47 multiple myeloma cell lines against the NCATS MIPE library collection: FR4_PLB cell viability assay (AID 1918924; also: nearly all actives have a fitted effect of over 35% in size)
Procedure, shortened: (§1)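 Myeloma cells (500 per well) were exposed to MIPE 4.0 compounds by pin transfer and incubated 48 hours at 37C, 5% CO2. Viability was read as ATP by CellTiter-Glo luminescence, normalised to DMSO (100%) and media-only (0%) wells.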

[2] = Quantitative High-Throughput drug screen in 47 multiple myeloma cell lines against the NCATS MIPE library collection: Delta47_JCRB cell viability assay (AID 1918925; also: nearly all actives have a fitted effect of over 45% in size)
Procedure, shortened: (§2)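 Viability readout: CellTiter-Glo luminescence following 5 min room-temperature incubation with reagent. Prior exposure: 48 h, 37C, humidified 5% CO2, 500 cells per well.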

[3] = Quantitative High-Throughput drug screen in 47 multiple myeloma cell lines against the NCATS MIPE library collection: EJM_DSMZ cell viability assay (AID 1918926; also: nearly all actives have a fitted effect of over 30% in size)
Procedure, shortened: as §2

[4] = Quantitative High-Throughput drug screen in 47 multiple myeloma cell lines against the NCATS MIPE library collection: AMO1_DSMZ cell viability assay (AID 1918927; also: nearly all actives have a fitted effect of over 30% in size)
Procedure, shortened: as §2

[5] = Quantitative High-Throughput drug screen in 47 multiple myeloma cell lines against the NCATS MIPE library collection: ARP1_JJKsccF8 cell viability assay (AID 1918928; also: nearly all actives have a fitted effect of over 40% in size)
Procedure, shortened: (§3)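 Viability screen: myeloma cells (500/well) incubated 48 h at 37 °C, humidified 5% CO2, with pinned library compounds; CellTiter-Glo added, luminescence read; DMSO wells set 100%, medium-only wells 0%.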

[6] = Quantitative High-Throughput drug screen in 47 multiple myeloma cell lines against the NCATS MIPE library collection: Karpas620_DSMZ cell viability assay (AID 1918959); also: nearly all actives have a fitted effect of over 30% in size
Procedure, shortened: as §1

[7] = Quantitative High-Throughput drug screen in 47 multiple myeloma cell lines against the NCATS MIPE library collection: Karpas417_ECACC cell viability assay (AID 1918961); conditions: Karpas417 myeloma viability, CellTiter-Glo ATP luminescence, 48 h; viability (% of DMSO): at 45.8 µM (top of the series)
Procedure, shortened: (§4)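 CellTiter-Glo ATP luminescence gave viability after 48 h compound treatment at 37C of 500 multiple myeloma cells per well. Normalisation used DMSO-only wells as 100% and media-only wells as 0% viability; primary qHTS of approved and investigational drugs.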

[8] = Quantitative High-Throughput drug screen in 47 multiple myeloma cell lines against the NCATS MIPE library collection: KHM11_PLB cell viability assay (AID 1918962); also: nearly all actives have a fitted effect of over 35% in size
Procedure, shortened: as §1

[9] = Quantitative High-Throughput drug screen in 47 multiple myeloma cell lines against the NCATS MIPE library collection: JIM3_ECACC cell viability assay (AID 1918963; also: nearly all actives have a fitted effect of over 35% in size)
Procedure, shortened: as §1

[10] = Quantitative High-Throughput drug screen in 47 multiple myeloma cell lines against the NCATS MIPE library collection: JIM1_ECACC cell viability assay (AID 1918964)
Procedure, shortened: as §2

[11] = Quantitative High-Throughput drug screen in 47 multiple myeloma cell lines against the NCATS MIPE library collection: INA6_PLB cell viability assay (AID 1918965; also: nearly all actives have a fitted effect of over 55% in size)
Procedure, shortened: as §4

[12] = Quantitative High-Throughput drug screen in 47 multiple myeloma cell lines against the NCATS MIPE library collection: JJN3_DSMZ cell viability assay (AID 1918966; also: nearly all actives have a fitted effect of over 50% in size)
Procedure, shortened: as §2

[13] = Quantitative High-Throughput drug screen in 47 multiple myeloma cell lines against the NCATS MIPE library collection: H1112_PLB cell viability assay (AID 1918967; also: nearly all actives have a fitted effect of over 30% in size)
Procedure, shortened: as §2

[14] = Quantitative High-Throughput drug screen in 47 multiple myeloma cell lines against the NCATS MIPE library collection: Karpas25_ECACC cell viability assay (AID 1918968; also: nearly all actives have a fitted effect of over 35% in size)
Procedure, shortened: as §2

[15] = Quantitative High-Throughput drug screen in 47 multiple myeloma cell lines against the NCATS MIPE library collection: KMS27_JCRB cell viability assay (AID 1918970); conditions: KMS27 myeloma cells, CellTiter-Glo ATP viability, 48 h; viability (% of DMSO): at 45.8 µM (top of the series); also: nearly all actives have a fitted effect of over 30% in size
Procedure, shortened: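 KMS27_JCRB myeloma cells, 500 per well, exposed 48 h at 37 C, 5% CO2 to MIPE 4.0 compounds. Viability from ATP by CellTiter-Glo luminescence, normalized to DMSO (100%) and medium-only (0%) wells.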

[16] = Quantitative High-Throughput drug screen in 47 multiple myeloma cell lines against the NCATS MIPE library collection: KMM1_JCRB cell viability assay (AID 1918960); also: nearly all actives have a fitted effect of over 30% in size
Procedure, shortened: as §3

[17] = Quantitative High-Throughput drug screen in 47 multiple myeloma cell lines against the NCATS MIPE library collection: ARD_JJKsccE7 cell viability assay (AID 1918929)
Procedure, shortened: as §2

Measured: Potency
Potency is read from the fitted curve at half-maximal effect.

O=C(Nc1ncc(SCCN2CCCC2)s1)[C@]1(c2ccc(S(=O)(=O)C3CC3)cc2)C[C@@H]1C1CCCCC1
active: [1] 18.7 µM | [2] 14.8 µM | [3] 18.7 µM | [4] 8.33 µM | [5] 26.4 µM | [6] 8.33 µM | [7] 10.5 µM | [8] 16.6 µM | [9] 20.9 µM | [10] 6.62 µM | [11] 16.6 µM | [12] 16.6 µM | [13] 23.5 µM | [14] 18.7 µM | [15] 7.43 µM

CCNC(=O)CCCC=CC[C@@H]1[C@H](C=CC(O)CCc2ccccc2)[C@@H](O)C[C@@H]1O (stereo partly specified)
active: [5] 10.5 µM
not listed: [3] | [8] | [12] | [17]
inactive: all other assays above

COc1cccc(OC)c1-c1cc(C(=O)NC2(C(=O)O)C3CC4CC(C3)CC2C4)nn1-c1ccnc2cc(Cl)ccc12 (stereo unspecified)
not listed: [5] | [7] | [8] | [10] | [11] | [12]
inactive: all other assays above

COc1cc([C@H]2Oc3cc([C@H]4Oc5cc(O)cc(O)c5C(=O)[C@H]4O)ccc3O[C@H]2CO)ccc1O
active: [1] 18.7 µM | [2] 13.2 µM | [3] 14.8 µM | [5] 16.6 µM | [9] 16.6 µM | [11] 13.2 µM | [12] 9.35 µM
inactive: [6] | [16] | [10] | [15]

O=C(O)CCC=CCC[C@@H]1[C@H](N2CCCCC2)[C@@H](O)C[C@@H]1OCc1ccc(-c2ccccc2)cc1
not listed: [4] | [7] | [10] | [11] | [14] | [17]
inactive: all other assays above

CC(O)=C(C#N)C(=O)Nc1ccc(C(F)(F)F)cc1
active: [1] 16.6 µM | [2] 18.7 µM | [4] 6.62 µM | [9] 23.5 µM | [11] 26.4 µM | [14] 26.4 µM
inactive: [6] | [16]

O=C(Nc1cccc(Cl)c1)Nc1ncc(CCNc2ncnc3ccsc23)s1
active: [1] 6.62 µM | [2] 7.43 µM | [4] 1.05 µM | [17] 4.69 µM | [6] 3.32 µM | [16] 5.9 µM | [9] 13.2 µM | [11] 7.43 µM | [13] 0.0833 µM | [14] 18.7 µM

CC(C)CN(C[C@@H](O)[C@H](Cc1ccccc1)NC(=O)O[C@H]1CO[C@H]2OCC[C@H]21)S(=O)(=O)c1ccc(N)cc1
active: [2] 1.48 µM | [3] 5.9 µM | [9] 13.2 µM | [13] 2.09 µM | [14] 3.72 µM
inactive: [1] | [4] | [6] | [16] | [10]

CC[C@H](NC(=O)[C@H](C)NC)C(=O)N1C[C@@H](O)C[C@H]1Cc1c(-c2[nH]c3cc(F)ccc3c2C[C@H]2C[C@H](O)CN2C(=O)[C@H](CC)NC(=O)[C@H](C)NC)[nH]c2cc(F)ccc12
inactive: [1] | [12]
active: [2] 16.6 µM | [4] 4.69 µM | [17] 9.35 µM | [16] 14.8 µM | [9] 1.48 µM | [10] 2.09 µM | [11] 11.8 µM | [13] 11.8 µM | [14] 16.6 µM | [15] 0.935 µM
